Screening data as filed in PubChem.
This excerpt belongs to a sample that is enriched for hits.
MARV entry inh: inhibitors of Marburg virus binding or cell entry; Potency, µM (top dose mostly 37.8 µM), for inactives: at the highest dose activity change, negative = inhibition, usual class: inhibitors; Marburg virus pseudotyped entry inhibition, cell reporter; actives 1.8% (n = 300,000); calls by dose curve; tested in HEK293 cells; note: potency is the fitted concentration of half-maximal effect; % is set by controls: 0 for no effect and ±100 for the full control effect
VACV Venus inh: inhibitors of vaccinia virus (Venus reporter); Vaccinia virus Venus reporter expression, fluorescence; Potency, µM (doses to about 36.5 µM), for the others: top-dose activity change, negative = inhibition, most hits filed as inhibitors; actives 0.46% (n = 330,000); AID 720580; calls by dose curve; tested in A549 cells; note: potency is the fitted concentration of half-maximal effect; % is set by controls: 0 for no effect and ±100 for the full control effect; nearly all actives have a fitted effect of over 30% in size
Vaccinia mCherry: vaccinia inhibition (mCherry reporter). Potency, µM (doses to about 36.5 µM), for the others: at the top dose activity change, negative = inhibition, hits mostly inhibitors. actives 0.63% (n = 310,000). AID 720579. Vaccinia virus mCherry reporter infection, fluorescence; calls by dose curve; tested in A549 cells; note: potency is the fitted concentration of half-maximal effect; % is set by controls: 0 for no effect and ±100 for the full control effect; nearly all actives have a fitted effect of over 35% in size
CHX counter: affects cycloheximide protein synthesis inhibition readout, counter-screen; cell reporter, cycloheximide protein synthesis inhibition counterscreen; max response, %; actives 12% (n = 300,000); in the data active = max response mostly above about 13%, no sharp cut-off; inactive = mostly below about 14%; note: read at 38.3 µM for the half of the compounds with a filed dose; 0% is about no effect
Shiga toxin inh: inhibitors of Shiga toxin in Vero cells. Vero cells, Shiga toxin protein synthesis inhibition reporter. inhibition, % at 38.7 µM. actives 9.2% (n = 290,000); in the data active = inhibition mostly above about 28%, no sharp cut-off; inactive = mostly below about 43%; note: 0% is about no effect
LASV entry inh: Lassa virus entry inhibition; Lassa virus pseudotype entry inhibition, cell reporter; Potency, µM (highest dose often 37.9 µM), for inactives: at the highest dose activity change, negative = inhibition, usual class: inhibitors; actives 1.2% (n = 300,000); calls by dose curve; tested in HEK293 cells; note: potency is the fitted concentration of half-maximal effect; % is set by controls: 0 for no effect and ±100 for the full control effect; nearly all actives have a fitted effect of over 50% in size
Active calls of the source: *; i = inactive; ? = inconclusive; / = no result shown; ! = a repeat was not active; [ ] = another dose, or the depositor's remark.

SMILES	MARV entry inh	VACV Venus inh	Vaccinia mCherry	CHX counter	Shiga toxin inh	LASV entry inh
Cn1c(-c2ccc3nc(N)sc3c2)nc2cc(N)ccc21	?	/	/	21*	6	-4%
O=c1c2ccccc2oc2ccc(NCCCn3ccnc3)cc12	/	-23%	-11%	33*	54*	/
COc1ccc(CNC(=O)c2ccc3c(c2)nc2n3CCCCC2)cc1	/	-2%	-8%	/	/	?
O=C(NNC(=O)c1ccccc1C(=O)O)c1ccc(O)cc1	1%	-2%	-7%	23*	96	12%[46.1 µM]
COc1ccc(NC(=O)Cn2cc(C(C)=O)c3ccccc32)cc1	/	/	/	0	/	/
CCC1C(=O)NCCN1Cc1nc(-c2ccc(C)s2)oc1C (centres undefined)	?	-21%	i	-3	10	27%[46.1 µM]
Cc1ccc(C2=NN(C(=O)c3ccccc3F)C(c3ccccc3F)C2)cc1 (centres undefined)	?	?	?	3	-2	?
COCc1c(C(=O)NC2CCCC2)cnn1-c1nccc(-c2ccco2)n1	/	-9%	-14%	/	/	/
S=C(Nc1ccccc1)N1CCN(C(=S)c2ccccc2)CC1	8%[46.1 µM]	-7%	-26%	44*	71*	?
CCc1ccc(NC(=O)[C@H](Cc2ccccc2)N2Cc3ccccc3C2=O)cc1	?	2%	4%	/	/	12%[46.1 µM]
COc1ccc(-c2nnc(SCC(=O)N3CCCCC3)o2)c(OC)c1	?	-3%	-15%	30*	25	-11%
Cc1cc(C(=O)CSc2nnnn2C)c(C)n1-c1cccc(F)c1	?	-12%	-13%	40*	122*	?
O=C(CC1CC2CCC1C2)OCC(=O)c1c[nH]c2ccccc12 (centres undefined)	13%	-13%	i	53*	148*	-27%
COc1ccc(-c2cc(=NC(CC(C)C)C(=O)O)c3cc(C)ccc3o2)cc1 (centres undefined)	-1%	-22%	-26%	30*	100*	?
Cn1cnc(S(=O)(=O)N2CCC(C(=O)NCc3ccc(Cl)cc3)CC2)c1	/	-10%	-15%	/	/	1%[46.1 µM]
COc1ccc(CNC(=O)O[C@]23C[C@H]4C(=O)N(c5ccccc5)C(=O)[C@H]4C[C@@]2(O)CN(S(=O)(=O)c2ccc(C)cc2)C3)cc1OC	/	-13%	i	/	/	/
Cc1ccc(-c2noc(CN3CCC(C(N)=O)CC3)n2)cc1	1%	-7%	-12%	41*	84*	?
CCNC(=O)NC(=O)CSc1ccc(S(=O)(=O)N(C)C2CCCCC2)cn1	?	-17%	?	/	/	-23%
COc1ccc(NC(=O)c2ccc(C)cc2)cc1	/	/	/	38*	/	/
Cn1c(C(=O)Nc2ccccc2)cc2sccc21	19%	/	/	26*	50	?
COc1ccc(Nc2nc(-c3cccnc3)cs2)c(OC)c1	-2%	-21%	i	37*	38*	7%
O=C(N/N=C/c1ccccc1OC(=O)N1CCOCC1)c1cccs1	18%[46.1 µM]	-12%	-2%	35*	47	11%
O=C(Nc1cnn(Cc2ccc(F)cc2)c1)c1cc(-c2ccco2)on1	?	-15%	3%	12*	13	1%
Cc1ccc(SCC(=O)c2cc(C)c(O)c(C)c2)cc1	/	/	/	17*	50*	/
Cc1ccccc1C(=O)Nc1cccc(-c2cn3ccccc3n2)c1	?	-14%	i	21*	42	?
SMILES	MARV entry inh	VACV Venus inh	Vaccinia mCherry	CHX counter	Shiga toxin inh	LASV entry inh
CCNC(=O)N(C)c1c(CC)nc2ccc(C(=O)N3CCN(C(C)=O)CC3)cn12	/	-5%	3%	/	/	/
CCc1ccccc1NC(=O)C1(C)Cc2ccccc2C(=O)O1 (centres undefined)	0%[46.1 µM]	10%	7%	/	/	15%[46.1 µM]
CN(C)c1cccc(C(=O)NCC(c2ccco2)N(C)C)c1 (centres undefined)	?	1%	-6%	37*	75*	10%[46.1 µM]
Cc1occc1C(=O)Nc1ccccc1C(=O)O	13%	-2%	/	20*	48	18%
COc1ccc(C2=NN(C)C(=NCc3ccccc3)SC2)cc1	1%	/	/	14	38*	0%
CCOC(=O)C1=C(C)N(CCCC(=O)O)C(=O)NC1c1ccccc1OS(=O)(=O)c1ccccc1[N+](=O)[O-] (centres undefined)	/	-15%	i	/	/	/
